Outcome and AC50 data for 17 molecules are collected here from PubChem BioAssay (EPA / NIEHS).

Inconclusive results are not listed. Calls of active or inactive are those of the source. Rule for the calls: active = hit-call score of the fitted dose curve at least 0.9, where 1 is the maximum; inconclusive = response in the unintended direction; inactive = score below 0.9.

The target of experiment [1] is human AKT serine/threonine Kinase 2 (AKT2), AKT2 (gene 208) (UniProt P31751). Description: NVS_ENZ_hAKT2: NovaScreen (NVS) Enzymatic Assay for human AKT serine/threonine Kinase 2 (AKT2) (AID 2283141). The essentials: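 Cell-free fluorescence/electrophoretic mobility shift readout of recombinant human AKT2 activity, 1 h after chemical dosing. Duplicate primary screen at 25 uM, then singleton concentration-response up to 50 uM; loss of signal versus DMSO baseline.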

Experiment [2] has as its target Glycogen synthase kinase-3 beta (Homo sapiens) (UniProt P49841). Description: NVS_ENZ_hGSK3b: NovaScreen (NVS) Enzymatic Assay for human Glycogen Synthase Kinase-3 beta (GSK3b) (AID 2283165). The essentials: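 Recombinant enzyme with specific fluorescent substrate, 1 h, product separated by electrophoretic mobility shift. Primary duplicate screen at 25 uM; actives (e.g. 30% inhibition) followed in singleton concentration-response to 50 uM. Signal loss fitted versus DMSO.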

Experiment [3] deals with human Dual Specificity Protein Phosphatase 3 (DUSP3), DUSP3 (gene 1845) (UniProt P51452). The experiment is described as follows: NVS_ENZ_hDUSP3: NovaScreen (NVS) Enzymatic Assay for human Dual Specificity Protein Phosphatase 3 (DUSP3) (AID 2283152). A digest of the protocol: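 Cell-free fluorescence-intensity enzyme activity assay with recombinant protein and substrate; loss of signal fitted relative to DMSO baseline. Primary screen in duplicate at 25 uM, actives then run in concentration series; measured 0 h after dosing.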

Experiment [4] concerns the target human Esterase Plasma (ES), BCHE (gene 590) (UniProt P06276). Description: NVS_ENZ_hES: NovaScreen (NVS) Enzymatic Assay for human Esterase Plasma (ES) (AID 2283157). The essentials:
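Screening ran at 25 uM in duplicate, followed by singleton concentration series reaching 50 uM for actives. Human plasma protein, colorimetric detection, 0.25 h exposure, DMSO negative control.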

The target in experiment [5] is human Beta-secretase (BACE), BACE1 (gene 23621) (UniProt P56817). The experiment is described as follows: NVS_ENZ_hBACE: NovaScreen (NVS) Enzymatic Assay for human Beta-secretase (BACE) (AID 2283140).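 Note: hits are inhibitors that reduce fluorescent substrate signal versus DMSO.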 The essentials:
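Enzyme activity of SF9-produced BACE1 is measured cell-free by fluorescence, 1 hour post dosing, normalised to DMSO. Screening used 25 uM in duplicate, with concentration-response follow-up for actives.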

The target of experiment [6] is human Caspase 8 (CASP8), CASP8 (gene 841) (UniProt Q14790). The experiment is described as follows: NVS_ENZ_hCASP8: NovaScreen (NVS) Enzymatic Assay for human Caspase 8 (CASP8) (AID 2283146). The essentials:
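The primary screen tested compounds in duplicate at a single 25 uM concentration, with actives followed up in concentration series. Activity of recombinant (E. coli) protease was measured by fluorescence 1 h post-dose, as signal loss against DMSO.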

Experiment [7] concerns the target human Epidermal Growth Factor Receptor (EGFR), EGFR (gene 1956) (UniProt P00533). Description: NVS_ENZ_hEGFR: NovaScreen (NVS) Enzymatic Assay for human Epidermal Growth Factor Receptor (EGFR) (AID 2283151). The essentials: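 Cell-free kinase assay, fluorescence plus electrophoretic mobility shift separating substrate and product, read 1 hour after dosing; loss of signal vs DMSO. Duplicate screen at 25 uM, then concentration-response to 50 uM.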

Experiment [8] deals with human Fibroblast Growth Factor Receptor 1 (FGFR1), FGFR1 (gene 2260) (UniProt P11362). Description: NVS_ENZ_hFGFR1: NovaScreen (NVS) Enzymatic Assay for human Fibroblast Growth Factor Receptor 1 (FGFR1) (AID 2283159).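 Note: hits lower the signal so potencies describe inhibitors of the kinase.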 A digest of the protocol: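 Cell-free recombinant kinase with fluorescent substrate, product separated by electrophoretic mobility shift; read 1 hour after dosing, loss of signal relative to DMSO. Initial screen in duplicate at 25 uM, actives followed in concentration series.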

The target in experiment [9] is Histone deacetylase 3 (Homo sapiens) (UniProt O15379). Description: NVS_ENZ_hHDAC3: NovaScreen (NVS) Enzymatic Assay for human Histone Deacetylase 3 (HDAC3) (AID 2283163). The essentials: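 Cell-free enzyme format: loss of fluorescent product after mobility-shift separation, 1 h incubation, recombinant human HDAC3. Single 25 uM duplicate screen first, then concentration series to a 50 uM top for hits; DMSO as baseline.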

Experiment [10] deals with Protein deacetylase HDAC6 (Homo sapiens) (UniProt Q9UBN7). Description: NVS_ENZ_hHDAC6: NovaScreen (NVS) Enzymatic Assay for human Histone Deacetylase 6 (HDAC6) (AID 2283164). The essentials:
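Concentration-response runs up to 50 uM followed a duplicate 25 uM single-point screen. Deacetylase activity of recombinant human HDAC6 read by fluorescence after 1 h, with mobility-shift separation of substrate and product; DMSO as baseline.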

For experiment [11], the target named is human Colony Stimulating Factor 1 Receptor (CSF1R), CSF1R (gene 1436) (UniProt P07333). The experiment is described as follows: NVS_ENZ_hCSF1R: NovaScreen (NVS) Enzymatic Assay for human Colony Stimulating Factor 1 Receptor (CSF1R) (AID 2283150). The essentials: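 Compounds screened in duplicate at 25 uM, then concentration-response (top 50 uM) for those passing threshold such as 30% inhibition; recombinant CSF1R activity measured 1 h post-dosing via fluorescent substrate/product mobility-shift separation, loss of signal versus DMSO.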

For experiment [12], the target named is human Elastase, ELANE (gene 1991) (UniProt P08246). The experiment is described as follows: NVS_ENZ_hElastase: NovaScreen (NVS) Enzymatic Assay for human Elastase (AID 2283153). The essentials: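 Concentration-response to 50 uM max, run singly for chemicals passing a threshold (e.g., 30% inhibition) in a duplicate 25 uM single-point screen. Neutrophil-derived human elastase, absorbance read-out of enzyme activity at 1.5 h; DMSO baseline.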

In experiment [13] the target is human Janus Kinase 2 (Jak2), JAK2 (gene 3717) (UniProt O60674). Description: NVS_ENZ_hJak2: NovaScreen (NVS) Enzymatic Assay for human Janus Kinase 2 (Jak2) (AID 2283169). The essentials: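 Single-point duplicate screen at 25 uM, with hits run in concentration series to a 50 uM top dose. Substrate-product separation by mobility shift with fluorescence detection, 1 h post-dosing; DMSO baseline.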

Experiment [14] deals with Mitogen-activated protein kinase 3 (Homo sapiens) (UniProt P27361). The experiment is described as follows: NVS_ENZ_hMAPK3: NovaScreen (NVS) Enzymatic Assay for human Mitogen-Activated Protein Kinase 3 (MAPK 3) (AID 2283177). A digest of the protocol: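 Chemicals were first tested in duplicate at 25 uM, with hits re-run as concentration series (max 50 uM). Recombinant enzyme activity, measured 1 h post-dose in a cell-free format, was read by fluorescence/mobility shift relative to DMSO.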

Experiment [15] has as its target human Ephrin type-B Receptor 2 (EphB2), EPHB2 (gene 2048) (UniProt P29323). Description: NVS_ENZ_hEphB2: NovaScreen (NVS) Enzymatic Assay for human Ephrin type-B Receptor 2 (EphB2) (AID 2283156). The essentials: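 Compounds were first tested in duplicate at 25 uM, with hits rerun singly in concentration series up to 50 uM. Enzyme activity on fluorescent substrate was read at 1 h by mobility-shift separation, scored as signal loss relative to DMSO.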

Experiment [16] concerns the target human FYN Proto-Oncogene, Src family Tyrosine Kinase (Fyn), FYN (gene 2534) (UniProt P06241). Description: NVS_ENZ_hFyn: NovaScreen (NVS) Enzymatic Assay for human FYN Proto-Oncogene, Src family Tyrosine Kinase (Fyn) (AID 2283161). A digest of the protocol:
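Cell-free kinase activity read by fluorescence after mobility-shift separation of substrate and product, 1 h post-dose. Initial single concentration 25 uM in duplicate, then concentration-response follow-up; DMSO baseline.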

The target of experiment [17] is human MET Proto-Oncogene, Receptor Tyrosine Kinase (MET), MET (gene 4233) (UniProt P08581). The experiment is described as follows: NVS_ENZ_hMet: NovaScreen (NVS) Enzymatic Assay for human MET Proto-Oncogene, Receptor Tyrosine Kinase (MET) (AID 2283180). A digest of the protocol:
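Hits from a 25 uM duplicate screen were retested in concentration series up to 50 uM. Enzyme activity was measured by fluorescence after electrophoretic separation of product from substrate, 1 h after compound addition, relative to DMSO.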

Sequence of human Esterase Plasma (ES), BCHE (gene 590) (P06276 whole entry, looked up): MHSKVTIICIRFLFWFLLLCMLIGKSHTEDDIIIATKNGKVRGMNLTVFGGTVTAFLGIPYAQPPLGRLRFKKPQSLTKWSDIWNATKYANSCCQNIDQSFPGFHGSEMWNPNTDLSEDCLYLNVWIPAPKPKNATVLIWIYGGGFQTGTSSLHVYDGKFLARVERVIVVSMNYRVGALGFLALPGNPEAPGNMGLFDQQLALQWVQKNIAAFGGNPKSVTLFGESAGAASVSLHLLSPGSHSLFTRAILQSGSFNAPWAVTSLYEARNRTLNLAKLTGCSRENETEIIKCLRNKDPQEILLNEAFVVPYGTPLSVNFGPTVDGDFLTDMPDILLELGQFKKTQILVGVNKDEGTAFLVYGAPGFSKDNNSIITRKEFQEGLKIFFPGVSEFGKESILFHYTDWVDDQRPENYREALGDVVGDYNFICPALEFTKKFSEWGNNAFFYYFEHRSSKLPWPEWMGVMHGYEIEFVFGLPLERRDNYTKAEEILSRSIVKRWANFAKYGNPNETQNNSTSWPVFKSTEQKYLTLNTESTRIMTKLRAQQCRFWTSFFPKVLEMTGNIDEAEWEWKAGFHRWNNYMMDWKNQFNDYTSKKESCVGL
Sequence of Mitogen-activated protein kinase 3 (Homo sapiens) (P27361 whole entry, looked up): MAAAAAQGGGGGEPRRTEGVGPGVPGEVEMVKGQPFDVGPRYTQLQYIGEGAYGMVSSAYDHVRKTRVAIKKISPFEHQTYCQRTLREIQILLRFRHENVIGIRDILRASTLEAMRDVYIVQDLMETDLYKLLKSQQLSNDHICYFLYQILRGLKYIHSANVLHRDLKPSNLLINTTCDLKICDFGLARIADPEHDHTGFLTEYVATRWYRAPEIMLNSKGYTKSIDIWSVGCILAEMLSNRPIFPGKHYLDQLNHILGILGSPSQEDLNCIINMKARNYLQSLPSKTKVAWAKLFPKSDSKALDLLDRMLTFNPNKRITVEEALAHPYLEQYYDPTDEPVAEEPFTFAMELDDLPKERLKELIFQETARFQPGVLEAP
Sequence of Glycogen synthase kinase-3 beta (Homo sapiens) (P49841 whole entry, looked up): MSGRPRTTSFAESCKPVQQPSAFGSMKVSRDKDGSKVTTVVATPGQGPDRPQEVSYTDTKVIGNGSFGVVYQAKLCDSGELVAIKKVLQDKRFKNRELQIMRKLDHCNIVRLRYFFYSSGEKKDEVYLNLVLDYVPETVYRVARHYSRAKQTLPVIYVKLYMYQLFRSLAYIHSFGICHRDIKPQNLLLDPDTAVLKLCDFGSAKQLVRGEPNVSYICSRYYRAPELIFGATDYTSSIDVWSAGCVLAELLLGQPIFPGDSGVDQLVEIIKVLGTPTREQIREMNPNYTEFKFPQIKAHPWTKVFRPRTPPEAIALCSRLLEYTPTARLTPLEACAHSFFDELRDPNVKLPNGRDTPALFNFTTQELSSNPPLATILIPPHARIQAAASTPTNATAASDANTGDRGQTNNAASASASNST
Sequence of human Beta-secretase (BACE), BACE1 (gene 23621) (P56817 whole entry, looked up): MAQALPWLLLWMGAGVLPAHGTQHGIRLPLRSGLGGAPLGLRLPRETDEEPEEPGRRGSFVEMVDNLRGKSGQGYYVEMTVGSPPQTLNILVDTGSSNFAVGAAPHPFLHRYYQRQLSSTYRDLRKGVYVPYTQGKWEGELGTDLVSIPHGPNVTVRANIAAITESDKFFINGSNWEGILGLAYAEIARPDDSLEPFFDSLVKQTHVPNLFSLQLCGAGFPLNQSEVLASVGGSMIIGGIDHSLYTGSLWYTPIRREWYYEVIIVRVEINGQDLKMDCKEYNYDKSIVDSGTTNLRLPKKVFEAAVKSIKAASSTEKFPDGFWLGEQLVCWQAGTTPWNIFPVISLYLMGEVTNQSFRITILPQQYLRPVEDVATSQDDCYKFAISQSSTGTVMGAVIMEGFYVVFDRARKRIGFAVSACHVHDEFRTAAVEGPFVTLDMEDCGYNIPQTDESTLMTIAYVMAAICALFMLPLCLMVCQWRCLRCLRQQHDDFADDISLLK
Sequence of human Dual Specificity Protein Phosphatase 3 (DUSP3), DUSP3 (gene 1845) (P51452 whole entry, looked up): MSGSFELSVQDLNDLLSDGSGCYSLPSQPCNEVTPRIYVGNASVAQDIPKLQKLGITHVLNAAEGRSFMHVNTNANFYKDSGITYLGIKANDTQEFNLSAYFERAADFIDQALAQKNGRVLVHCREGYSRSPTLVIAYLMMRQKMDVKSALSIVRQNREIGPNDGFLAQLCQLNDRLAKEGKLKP
Sequence of human Epidermal Growth Factor Receptor (EGFR), EGFR (gene 1956) (P00533 whole entry, looked up): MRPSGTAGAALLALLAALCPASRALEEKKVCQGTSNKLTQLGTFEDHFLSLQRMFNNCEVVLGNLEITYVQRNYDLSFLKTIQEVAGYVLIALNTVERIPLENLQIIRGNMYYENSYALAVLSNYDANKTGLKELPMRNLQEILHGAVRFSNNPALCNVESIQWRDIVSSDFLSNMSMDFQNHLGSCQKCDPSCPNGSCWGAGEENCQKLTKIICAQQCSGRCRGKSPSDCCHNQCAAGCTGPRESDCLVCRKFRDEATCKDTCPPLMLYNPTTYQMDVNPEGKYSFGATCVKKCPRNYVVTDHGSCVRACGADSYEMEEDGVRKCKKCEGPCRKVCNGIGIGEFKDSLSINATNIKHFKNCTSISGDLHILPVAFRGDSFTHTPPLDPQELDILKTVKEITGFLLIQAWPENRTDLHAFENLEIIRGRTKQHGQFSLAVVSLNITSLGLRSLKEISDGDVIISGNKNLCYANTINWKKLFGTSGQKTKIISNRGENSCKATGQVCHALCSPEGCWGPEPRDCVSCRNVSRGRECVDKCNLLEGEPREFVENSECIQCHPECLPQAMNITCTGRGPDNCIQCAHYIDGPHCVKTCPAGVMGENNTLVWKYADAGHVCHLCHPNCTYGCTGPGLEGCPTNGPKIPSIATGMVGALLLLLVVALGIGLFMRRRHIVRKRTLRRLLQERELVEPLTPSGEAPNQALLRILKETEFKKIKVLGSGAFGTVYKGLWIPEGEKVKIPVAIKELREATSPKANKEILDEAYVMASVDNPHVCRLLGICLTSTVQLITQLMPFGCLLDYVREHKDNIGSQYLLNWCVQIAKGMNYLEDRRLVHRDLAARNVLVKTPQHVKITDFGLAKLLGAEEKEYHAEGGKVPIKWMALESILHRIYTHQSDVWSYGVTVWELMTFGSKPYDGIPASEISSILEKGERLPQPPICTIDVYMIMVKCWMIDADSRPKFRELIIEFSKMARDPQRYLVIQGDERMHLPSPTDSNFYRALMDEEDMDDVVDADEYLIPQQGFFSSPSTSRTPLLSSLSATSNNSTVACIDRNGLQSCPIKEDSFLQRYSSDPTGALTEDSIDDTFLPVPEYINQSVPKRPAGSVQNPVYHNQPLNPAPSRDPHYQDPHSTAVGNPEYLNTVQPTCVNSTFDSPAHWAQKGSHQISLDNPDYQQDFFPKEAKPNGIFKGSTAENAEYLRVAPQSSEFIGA
Sequence of human AKT serine/threonine Kinase 2 (AKT2), AKT2 (gene 208) (P31751 whole entry, looked up): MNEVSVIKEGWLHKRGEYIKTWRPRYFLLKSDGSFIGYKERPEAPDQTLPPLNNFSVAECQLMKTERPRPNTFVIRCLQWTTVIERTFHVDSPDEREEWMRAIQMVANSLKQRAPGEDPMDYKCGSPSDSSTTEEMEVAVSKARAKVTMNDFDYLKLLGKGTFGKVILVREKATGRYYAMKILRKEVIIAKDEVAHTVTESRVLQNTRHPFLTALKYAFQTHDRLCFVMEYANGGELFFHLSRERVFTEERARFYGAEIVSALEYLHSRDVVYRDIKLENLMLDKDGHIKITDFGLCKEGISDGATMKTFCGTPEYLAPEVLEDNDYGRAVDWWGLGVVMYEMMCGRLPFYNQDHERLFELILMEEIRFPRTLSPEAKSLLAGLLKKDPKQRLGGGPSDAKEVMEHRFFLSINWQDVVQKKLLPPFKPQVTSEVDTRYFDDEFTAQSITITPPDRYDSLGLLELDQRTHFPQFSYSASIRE
Sequence of human Colony Stimulating Factor 1 Receptor (CSF1R), CSF1R (gene 1436) (P07333 whole entry, looked up): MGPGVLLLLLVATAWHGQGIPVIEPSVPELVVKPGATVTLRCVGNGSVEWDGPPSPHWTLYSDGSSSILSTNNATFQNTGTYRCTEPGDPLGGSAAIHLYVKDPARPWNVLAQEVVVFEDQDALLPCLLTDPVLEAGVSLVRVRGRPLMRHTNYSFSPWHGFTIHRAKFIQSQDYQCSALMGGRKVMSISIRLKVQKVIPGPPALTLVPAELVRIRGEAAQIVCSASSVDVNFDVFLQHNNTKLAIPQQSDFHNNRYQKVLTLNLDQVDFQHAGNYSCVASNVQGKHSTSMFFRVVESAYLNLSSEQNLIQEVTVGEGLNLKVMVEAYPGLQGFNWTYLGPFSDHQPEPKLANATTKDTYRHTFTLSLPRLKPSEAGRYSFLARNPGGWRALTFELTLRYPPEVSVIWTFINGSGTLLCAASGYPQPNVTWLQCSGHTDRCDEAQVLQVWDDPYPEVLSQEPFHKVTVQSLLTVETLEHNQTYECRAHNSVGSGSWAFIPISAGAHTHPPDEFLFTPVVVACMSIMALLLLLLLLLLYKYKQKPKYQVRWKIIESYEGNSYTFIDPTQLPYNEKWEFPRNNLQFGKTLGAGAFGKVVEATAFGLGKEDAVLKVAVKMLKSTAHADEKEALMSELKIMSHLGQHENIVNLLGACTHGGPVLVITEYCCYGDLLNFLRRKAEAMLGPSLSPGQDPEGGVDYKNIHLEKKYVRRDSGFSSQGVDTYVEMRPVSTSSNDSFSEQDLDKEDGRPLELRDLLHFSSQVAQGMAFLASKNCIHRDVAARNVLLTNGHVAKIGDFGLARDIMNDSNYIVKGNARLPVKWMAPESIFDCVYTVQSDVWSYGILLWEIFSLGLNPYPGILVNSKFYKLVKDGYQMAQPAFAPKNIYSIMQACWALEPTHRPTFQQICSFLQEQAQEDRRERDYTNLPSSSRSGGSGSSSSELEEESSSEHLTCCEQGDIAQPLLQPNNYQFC
Sequence of human Elastase, ELANE (gene 1991) (P08246 whole entry, looked up): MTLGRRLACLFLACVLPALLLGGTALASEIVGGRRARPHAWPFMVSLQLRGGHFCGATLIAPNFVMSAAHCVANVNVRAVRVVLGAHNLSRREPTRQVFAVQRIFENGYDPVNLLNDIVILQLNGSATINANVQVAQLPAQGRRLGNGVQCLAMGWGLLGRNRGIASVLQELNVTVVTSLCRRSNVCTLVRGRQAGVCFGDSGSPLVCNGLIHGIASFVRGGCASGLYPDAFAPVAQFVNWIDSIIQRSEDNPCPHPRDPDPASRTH

Turning to `CC(C)(OO)c1ccccc1`, the molecule was called inactive in experiment [1] and in experiment [2].
In the case of `COP(=S)(OC)Oc1ccc(S(=O)(=O)N(C)C)cc1`, the figures for the AC50 in experiment [3] and in experiment [4] were 7.43 µM (active) and 20 µM (active), respectively.
Consider `CC(C)CCCCCCOC(=O)c1ccccc1C(=O)OCCCCCCC(C)C`, for which the AC50 in experiment [5] was 8.09 µM (active).
In the case of `CC(=O)[O][Hg][c]1ccccc1`, the half-maximal activity concentration (AC50) in experiment [6] was 8.22 µM (active); in experiment [7] it was 9.71 µM (active); in experiment [8], 33.4 µM (active); in experiment [9], 9.74 µM (active); in experiment [10], 2.32 µM (active). In experiment [4], the molecule was called inactive.
Regarding `ClC1(Cl)C2(Cl)C3(Cl)C4(Cl)C(Cl)(Cl)C5(Cl)C3(Cl)C1(Cl)C5(Cl)C24Cl` (stereo not drawn), the call in [1], in experiment [11], in [7] and in [3] was inactive. Besides, the AC50 in experiment [12] is 1.1 µM (active).
`Cn1sc(Cl)cc1=O`: the outcome in [5], in experiment [11], in experiment [12], in [4], in experiment [13] and in experiment [14] was inactive.
As to `O=C(O)C(F)(F)C(F)(F)C(F)(F)C(F)(F)C(F)(F)C(F)(F)F`, the AC50 in [5] was 18.6 µM (active).
Take `O=C(O)C(Cl)(Cl)Cl`: the molecule was called inactive in [15].
For `CCC(=O)C(CC(C)N(C)C)(c1ccccc1)c1ccccc1` (stereo not drawn), the AC50 in experiment [4] is 15.6 µM (active).
As for `CCOP(=S)(OCC)Oc1nc(Cl)c(Cl)cc1Cl`, in experiment [4], the AC50 was 25 µM (active).
Consider `NC(=O)O`, for which, in experiment [16], the outcome was inactive.
For `C[C@]12CCC(=O)C[C@@H]1CC[C@@H]1[C@@H]2CC[C@]2(C)[C@@H](O)CC[C@@H]12`, the result in experiment [10] was inactive.
As for `CC(C)(C)CC(C)(C)c1ccc(O)cc1`, the result in experiment [2] was inactive.
`Cc1ccccc1N`: the outcome in experiment [2] was inactive.
For `CC12CC1(C)C(=O)N(c1cc(Cl)cc(Cl)c1)C2=O` (stereo not drawn), the AC50 in experiment [14] is 40.6 µM (active).
For `C[C@@H]1C[C@@H]([C@H](O)CC2CC(=O)NC(=O)C2)C(=O)[C@@H](C)C1`, the molecule was classed as inactive in [14].
On to `CC(C)(C)c1cc(O)ccc1O`, for which, in experiment [17], the molecule was classed as inactive.
